JMJD2A Tudor inh – qHTS Assay for Inhibitors of JMJD2A-Tudor Domain; AID 504339, 2011; hit rate 4.4% among 390,000; AlphaScreen JMJD2A-Tudor / H3K4me3 peptide binding; Potency, µM (titrated, usually from 114 µM), for the others: top-dose activity change, negative = inhibition, actives largely listed as inhibitors; further: on the % scale 0 is the no-effect control and ±100 the full control effect; nearly all actives have a fitted effect of over 50% in size
HP1b binding inh – HTS for Inhibitors of HP1-beta Chromodomain Interactions with Methylated Histone Tails; Potency, µM (top dose mostly 114 µM), without a hit: top-dose activity change, negative = inhibition, usual class: inhibitors; Chromobox protein homolog 1 (Homo sapiens), P83916; hit rate 0.56% among 390,000; AlphaScreen HP1-beta / biotin-H3K9me3 peptide binding; further: nearly all actives have a fitted effect of over 70% in size
Target sequence (P83916 whole entry, looked up): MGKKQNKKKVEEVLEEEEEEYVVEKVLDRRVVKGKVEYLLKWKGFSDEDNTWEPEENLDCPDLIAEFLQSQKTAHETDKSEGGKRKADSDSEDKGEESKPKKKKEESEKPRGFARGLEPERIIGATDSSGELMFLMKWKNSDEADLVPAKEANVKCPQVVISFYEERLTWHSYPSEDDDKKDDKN
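Compound inhibition of the preformed complex between 50 nM HP1-beta and 50 nM biotinylated H3K9me3 peptide was read by AlphaScreen. Buffer was PBS pH 7.4 with 0.01% Tween-20. Incubations ran 30 min at room temperature, with 10 ug/mL donor/acceptor beads.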
G9a inh – qHTS Assay for Inhibitors of Histone Lysine Methyltransferase G9a | Histone-lysine N-methyltransferase EHMT2 (Homo sapiens), Q96KQ7 | G9a H3K9 monomethylation, AlphaScreen, 2 h | Potency, µM (titrated, usually from 102 µM), for the others: top-dose activity, negative = inhibition, most hits filed as inhibitors | hit rate 8.8% among 350,000 | AID 504332, 2011; further: on the % scale 0 is the no-effect control and ±100 the full control effect; nearly all actives have a fitted effect of over 75% in size
Target sequence (Q96KQ7 913-1193 limits assumed): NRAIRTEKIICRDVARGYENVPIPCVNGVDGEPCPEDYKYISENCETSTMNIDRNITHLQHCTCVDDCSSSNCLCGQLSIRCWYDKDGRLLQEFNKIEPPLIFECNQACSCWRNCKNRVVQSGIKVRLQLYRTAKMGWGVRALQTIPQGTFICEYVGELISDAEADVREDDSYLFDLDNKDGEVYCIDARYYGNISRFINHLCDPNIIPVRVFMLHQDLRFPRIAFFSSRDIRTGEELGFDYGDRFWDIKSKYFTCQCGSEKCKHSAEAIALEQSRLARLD
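G9a (20 nM) was preincubated 15 min with compound, then reacted 2 h at room temperature with 500 nM biotin-H3K9 peptide and 20 µM SAM. Monomethyl-H3K9 detected by AlphaScreen using anti-H3K9me1 antibody.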
L3MBTL1 inh – qHTS Assay for the Inhibitors of L3MBTL1 | hit rate 0.66% among 230,000 | AlphaScreen L3MBTL1–H3K9me1 peptide binding | AID 485360, 2010 | Potency, µM (highest dose often 57.1 µM), inactives show top-dose activity, negative = inhibition, hits mostly inhibitors; further: on the % scale 0 is the no-effect control and ±100 the full control effect; nearly all actives have a fitted effect of over 60% in size
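Read-out is AlphaScreen signal from streptavidin donor and nickel chelate acceptor beads (10 ug/mL final each) bridging L3MBTL1 (50 nM) and biotinylated K9-monomethylated H3(1-15) peptide (75 nM), after 30 min compound exposure at room temperature.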
BAZ2B block – qHTS Assay for Inhibitors of BAZ2B; Bromodomain adjacent to zinc finger domain protein 2B (Homo sapiens), Q9UIF8; AlphaScreen BAZ2B-H3K14Ac peptide displacement; Potency, µM (top dose mostly 114 µM), for inactives: top-dose activity change, negative = inhibition, usual class: inhibitors; hit rate 4.4% among 360,000; AID 504333, 2011; further: on the % scale 0 is the no-effect control and ±100 the full control effect; nearly all actives have a fitted effect of over 60% in size
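AlphaScreen luminescence quantifies BAZ2B engagement of H3K14Ac peptide; the protein and biotinylated peptide are both at 50 nM final, buffer PBS pH 7.4 with 0.01% Tween-20, all steps at room temperature.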
The depositor's hits bear a star; ! = not confirmed by another sample; [ ] = another dose, or the depositor's remark. Most compounds without a hit are left out; they make up all but 11% or so of the library. The call rests on the fitted dose curve; in most records, active means well fitted inhibition curve with a large enough effect; inconclusive means small, poorly fitted or top-dose-only effect; inactive means no such curve, though single readings can be large or run the other way. Potency means the concentration at half of the fitted maximal effect.

Results for CC(=O)N1CCCc2cc(S(=O)(=O)NC(C(=O)NC(C)c3ccccc3)C(C)C)ccc21 (centres undefined) ?
JMJD2A Tudor inh: 15.8%; HP1b binding inh: 20.8%; G9a inh: -23.1%; L3MBTL1 inh: -7.2%; BAZ2B block: 4.2%

How did O=C(Nc1ccccc1Br)N1CCN2CCCCC2C1 (centres undefined) do in these assays?
JMJD2A Tudor inh: 5.5%; HP1b binding inh: 27.3%; G9a inh: -23.3%[59 µM]; BAZ2B block: -11.5%

How did Cc1nc(S(=O)(=O)N(C)Cc2ccccc2)c(C#N)c(C)c1Cl do in these assays?
JMJD2A Tudor inh: 5.7%; HP1b binding inh: 52.8%; G9a inh: 7.3%[0.501 µM]; L3MBTL1 inh: 1.6%; BAZ2B block: 4.7%

Results for COc1ccc(S(=O)(=O)NCCc2csc(-c3cccc(F)c3)n2)cc1OC ?
JMJD2A Tudor inh: -23.3%; HP1b binding inh: 22.9%[57 µM]; G9a inh: 20.6%[59 µM]; BAZ2B block: 2.4%

Results for Cc1cc(/C=N/n2cnnc2)c(C)n1-c1ccc(OCc2ccc(Cl)cc2Cl)cc1 ?
JMJD2A Tudor inh: 56.2µM*; HP1b binding inh: inconclusive; G9a inh: 15.7%[12.7 µM]; BAZ2B block: 39.8µM*

Results for CCN(CCCNC(=O)CN1N=C(c2ccc(OC)cc2)CCC1=O)c1cccc(C)c1 ?
JMJD2A Tudor inh: 79.4µM*; HP1b binding inh: inconclusive; G9a inh: 11.2µM*; BAZ2B block: 39.8µM*

What do the screens show for `COc1cccc(NC(=O)C2CCN(S(=O)(=O)c3cccc4nonc34)CC2)c1`?
JMJD2A Tudor inh: 3.1%; HP1b binding inh: 7.0%; G9a inh: -2.5%[59 µM]; BAZ2B block: -1.2%

How did CCOc1ccccc1N=Nc1c(C)[nH]n(-c2ccccc2)c1=O do in these assays?
JMJD2A Tudor inh: 44.7µM*; HP1b binding inh: inconclusive; L3MBTL1 inh: 3.3%; BAZ2B block: inconclusive

What do the screens show for `COc1ccc(N2C(=O)c3cccc4c(N(C)CCO)ccc(c34)C2=O)cc1`?
JMJD2A Tudor inh: -16.9%; HP1b binding inh: 14.2%; G9a inh: 9.3%; L3MBTL1 inh: -1.0%; BAZ2B block: 3.2%

Results for COC(=O)C1=C(C)N(Cc2ccco2)C(=O)N[C@@H]1c1ccccc1 ?
JMJD2A Tudor inh: -20.1%; HP1b binding inh: 2.4%; G9a inh: inconclusive; L3MBTL1 inh: -0.6%; BAZ2B block: -36.9%

How did Nc1c(C(=O)Nc2ccccc2)sc2nc(-c3ccco3)ccc12 do in these assays?
JMJD2A Tudor inh: 9.0%; HP1b binding inh: 28.9%; G9a inh: 11.2µM*; L3MBTL1 inh: 2.8%; BAZ2B block: -1.9%

Results for COc1cc2[nH]c(=S)n(C3CC3)c(=O)c2cc1OC ?
JMJD2A Tudor inh: -5.1%; HP1b binding inh: 49.3%; G9a inh: 17.8µM*; L3MBTL1 inh: -5.9%; BAZ2B block: -28.6%

How did Cc1ccc2nc(C)cc(Nc3ccc4c(c3)OCCO4)c2c1 do in these assays?
JMJD2A Tudor inh: -19.2%; HP1b binding inh: 8.5%; G9a inh: 44.7µM*; BAZ2B block: 6.7%

How did COc1cc(C(=O)Nc2ccc(NC(=O)C(C)C)nc2)cc(OC)c1OC do in these assays?
JMJD2A Tudor inh: -22.0%; HP1b binding inh: 25.6%; G9a inh: inconclusive; BAZ2B block: 79.4µM*

What do the screens show for `COc1ccc(/C=C2\CC/C(=C\c3ccc(OC)c(OC)c3)C2=O)cc1OC`?
JMJD2A Tudor inh: inconclusive; HP1b binding inh: -22.3%; G9a inh: inconclusive; L3MBTL1 inh: -11.0%; BAZ2B block: 20µM*

What do the screens show for `Cc1ccc(S(=O)(=O)Nc2cccc3ccc[n+](C)c23)cc1`?
JMJD2A Tudor inh: 50.1µM*

How did O=C(CCC(=O)N1CCOc2ccc(Cl)cc21)NCCCN1CCC(Cc2ccccc2)CC1 do in these assays?
JMJD2A Tudor inh: -25.9%; HP1b binding inh: 21.8%; G9a inh: 11.9%; L3MBTL1 inh: 0.5%; BAZ2B block: -36.6%

How did CCC(C)C(N)C(=O)O (centres undefined) do in these assays?
G9a inh: 4.3%[12.7 µM]

What do the screens show for `C=CCc1cccc2cc(C(=O)Nc3ccc(F)cc3)c(=O)oc12`?
JMJD2A Tudor inh: -20.1%; HP1b binding inh: 9.2%; G9a inh: 1.9%[59 µM]; L3MBTL1 inh: -2.4%; BAZ2B block: -10.5%

What do the screens show for `COc1cc(/C=N/Nc2nc3ccccc3s2)ccc1OC(=O)c1ccccc1F`?
JMJD2A Tudor inh: inconclusive; HP1b binding inh: -17.1%; G9a inh: 8.5%[59 µM]; L3MBTL1 inh: -1.1%; BAZ2B block: inconclusive

What do the screens show for `Clc1ccc(-c2nnc3sc(Cc4cccs4)nn23)cc1`?
JMJD2A Tudor inh: -22.4%; HP1b binding inh: 26.4%; G9a inh: 35.5µM*; L3MBTL1 inh: inconclusive; BAZ2B block: 6.9%

Results for Oc1c(I)cc(I)c2cccnc12 ?
JMJD2A Tudor inh: 56.2µM*; HP1b binding inh: -19.7%; G9a inh: 50.1µM*; L3MBTL1 inh: -6.6%; BAZ2B block: 8.6%

How did CCCCNc1c(-c2ccc(OC)c(SC3CCCCC3)c2)nc2ccc(C)cn12 do in these assays?
JMJD2A Tudor inh: inconclusive; HP1b binding inh: 20.9%; L3MBTL1 inh: -13.7%

Results for OCc1c[nH]c2ccccc12 ?
JMJD2A Tudor inh: -29.0%; HP1b binding inh: 43.4%; G9a inh: 12.6µM*!; L3MBTL1 inh: -6.6%; BAZ2B block: -10.7%

How did CCCCCNC(=O)c1ccc2c(=O)n(CCCN3CCCC3=O)c(=S)[nH]c2c1 do in these assays?
JMJD2A Tudor inh: -5.6%; HP1b binding inh: 28.9%; G9a inh: 6.31µM*; BAZ2B block: -12.4%

What do the screens show for `CCN(CC)CCN(C(=O)c1ccc(S(=O)(=O)N2CCCCC2)cc1)c1nc2cc3c(cc2s1)OCO3`?
JMJD2A Tudor inh: inconclusive; HP1b binding inh: -8.4%; G9a inh: 50.1µM*; L3MBTL1 inh: -13.4%; BAZ2B block: inconclusive

How did CN1CCN(C(=S)NC(=O)/C=C/c2ccccc2Cl)CC1 do in these assays?
JMJD2A Tudor inh: -24.1%; HP1b binding inh: 14.5%; G9a inh: 44.7µM*; L3MBTL1 inh: -2.3%; BAZ2B block: -30.7%

What do the screens show for `Cc1cccc(OC(=O)c2cc(-c3ccc4c(c3)OCCO4)on2)c1C`?
JMJD2A Tudor inh: 24.8%; HP1b binding inh: 65.3%; G9a inh: inconclusive; BAZ2B block: -23.8%

Source: PubChem BioAssay (National Center for Advancing Translational Sciences (NCATS))
